Test results taken from PubChem BioAssay (NCATS).
Results filed as inconclusive are left out. Calls of active or inactive are those of the source. Calls follow the shape of the dose curve; as a rule, active = well fitted curve in the direction sought with a large enough effect; inconclusive = small, poorly fitted or top-dose-only effect, or another doubt; inactive = no such curve, though single readings can be large; an effect the other way counts as inactive or inconclusive.

Tests used:
[1] = target: Metallo-beta-lactamase type 2 (Klebsiella pneumoniae) (UniProt C7C422); assay: qHTS to identify inhibitors of the New Delhi Metallo-beta-lactamase (NDM): assay validation screen against the NCATS LOPAC Collection (AID 1794843);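 also: nitrocefin turnover by NDM-1 measured as 485 nm absorbance at plateau; series mostly up to about 38 µM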
Procedure, shortened: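 NDM-1 at 2 nM final in 50 mM HEPES pH 7.0 with 1 uM ZnSO4 and 0.01% Tween20 was preincubated with library compounds in DMSO. Nitrocefin (50 uM stock) was then added, and absorbance at 485 nm was read at the kinetic plateau.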

[2] = target: Glutathione peroxidase 1 (Homo sapiens) (UniProt P07203); assay: Primary qHTS Assay for Inhibitors of Recombinant Selenoprotein Glutathione Peroxidase 1 (GPX1) (AID 1845191); also: nearly all actives have a fitted effect of over 65% in size
Procedure, shortened: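 Recombinant GPX1 (10 nM final) was preincubated with compound for 30 min at room temperature, then reacted with 1 mM GSH, 0.5 mM CHP, 0.5 mM NADPH and 100 nM glutathione reductase; NADPH fluorescence (340/450 nm) was read at 0 and 15 min.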

[3] = target: Phospholipid hydroperoxide glutathione peroxidase GPX4 (Homo sapiens) (UniProt P36969); assay: Primary qHTS Assay for Inhibitors of Recombinant Selenoprotein Glutathione Peroxidase 4 (GPX4) (AID 1845192); also: nearly all actives have a fitted effect of over 65% in size
Procedure, shortened: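 GR-coupled readout: 100 nM GR, 1 mM GSH, 0.5 mM NADPH; NADPH fluorescence (ex 340/em 450 nm) read at t=0 and after 15 min RT. GPX4 200 nM, preincubated 30 min with compound; substrate 0.5 mM CHP.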

[4] = Quantitative High-Throughput drug screen in 47 multiple myeloma cell lines against the NCATS MIPE library collection: FR4_PLB cell viability assay (AID 1918924; also: nearly all actives have a fitted effect of over 35% in size; also: potency is read from the fitted curve at half-maximal effect)
Procedure, shortened: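 Viability readout: CellTiter-Glo luminescence following 5 min room-temperature incubation with reagent. Prior exposure: 48 h, 37C, humidified 5% CO2, 500 cells per well.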

[5] = target: Luciferin 4-monooxygenase (Photinus pyralis) (UniProt P08659); assay: Primary firefly luciferase (FLuc) qHTS assay for identification of artifact compounds. (AID 1845220); settings: outcome: dose series up to 54.1 µM; also: nearly all actives have a fitted effect of over 60% in size
Procedure, shortened: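 qHTS, 15 min compound preincubation with substrate (10 uM luciferin, 10 uM ATP) at RT, then 10 nM FLuc; 5 min; luminescence; % inhibition vs no-enzyme/DMSO controls, 4-parameter Hill fit.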

[6] = Primary fluorescence-based thiol-reactive (MSTI) qHTS assay for identification of artifact compounds. (AID 1845221);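 also: series mostly up to about 54 µM; thiol-reactive compounds lower the probe fluorescence signal; nearly all actives have a fitted effect of over 65% in size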
Procedure, shortened: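 A multi-concentration qHTS design tested compounds against 4 uM MSTI, pH 7.4 phosphate-buffered saline. Plates were protected from light for 1 h at room temperature before imaging fluorescence.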

[7] = tested on: Nanoluciferase (engineered Oplophorus gracilirostris luciferase); assay: Primary Nanoluciferase (NLuc) qHTS assay for identification of artifact compounds. (AID 1845222); also: series mostly up to about 54 µM
Procedure, shortened: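 Luminescence read-out of secreted NLuc in S16 cell conditioned medium (1:55); compounds tested with 15 min RT preincubation, then Nano-Glo substrate 1:100, 5 min. % inhibition vs no-enzyme and DMSO controls, 4-parameter Hill fit.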

[8] = Primary redox qHTS assay for identification of artifact compounds. (AID 1845223)
Procedure, shortened: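 Amplex Red (25 uM) and HRP (250 mU/mL) in HBSS, with compounds for 15 min, then 250 uM DTT for 30 min, room temperature, dark. Fluorescence 525/598 nm read; normalized to DMSO and 10 uM DA3003; Hill fit.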

[9] = Quantitative High-Throughput drug screen in 47 multiple myeloma cell lines against the NCATS MIPE library collection: Delta47_JCRB cell viability assay (AID 1918925; also: nearly all actives have a fitted effect of over 45% in size; also: potency is read from the fitted curve at half-maximal effect)
Procedure, shortened: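 Approved and investigational drugs from MIPE 4.0 were added by pin tool to 500 cells per well. After 48 hours at 37C, ATP-based CellTiter-Glo luminescence indicated remaining viability.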

[10] = HepG2 viability counterscreen (readout 1: protease activity) against the NCATS DSHEA and TCM libraries (AID 1794841);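 also: cells exposed to compounds for about 24 h before the protease read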
Text: Assay Development and Screening Technology Laboratory (ADST)
National Center for Advancing Translational Sciences (NCATS), Rockville, MD
National Institute of Health (NIH), Bethesda, Maryland
Dietary Supplements and Natural Products have minor oversight of their safety and efficacy. We assembled a collection of Dietary Supplements and Natural Products (DSNP) as well as Traditional Chinese Medicinal (TCM) Plant extracts, which were screened against an in vitro panel of assays, including a liver cytochrome p450 enzyme panel, CAR/PXR signaling pathways, and P-gp transporter assays, to assess their activity. This pipeline facilitated the interrogation of Natural Product-Drug Interaction (NaPDI) through prominent metabolizing pathways. […] Overall, we highlight four significant bioactivity profiles (measured by p-values) as examples of this prediction. […]
7; Read 1; Fluorescence; EnVision plate reader excitation 380 nm, emission 510 nm. […]
11; Read 2; Luminescence; ViewLux plate reader. […]
7. After incubation, plates were read for fluorescence intensity (Ex/Em = 380 nm/510 nm) on an EnVision detector (PerkinElmer, Shelton, Connecticut).
8. Once the detection for fluorescence was completed, plates were dispensed with 3 uL of CellTiter-Glo (Promega, Madison, WI). […]
11. Plates were then read for luminescence intensity on a ViewLux detector. […]

Measured: Potency

Phospholipid hydroperoxide glutathione peroxidase GPX4 (Homo sapiens), sequence (P36969 whole entry, looked up): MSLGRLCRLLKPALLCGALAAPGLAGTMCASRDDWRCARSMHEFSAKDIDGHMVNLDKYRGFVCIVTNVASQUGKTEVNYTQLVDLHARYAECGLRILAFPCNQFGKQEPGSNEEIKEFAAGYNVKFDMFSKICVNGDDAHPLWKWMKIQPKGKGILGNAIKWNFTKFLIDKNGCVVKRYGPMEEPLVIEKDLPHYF
Glutathione peroxidase 1 (Homo sapiens), sequence (P07203 whole entry, looked up): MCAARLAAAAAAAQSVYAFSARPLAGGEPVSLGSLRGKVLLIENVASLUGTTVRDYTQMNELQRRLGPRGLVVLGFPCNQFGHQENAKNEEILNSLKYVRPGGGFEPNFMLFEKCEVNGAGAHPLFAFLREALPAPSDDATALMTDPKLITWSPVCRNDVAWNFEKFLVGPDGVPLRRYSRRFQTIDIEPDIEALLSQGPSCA
Metallo-beta-lactamase type 2 (Klebsiella pneumoniae), sequence (C7C422 whole entry, looked up): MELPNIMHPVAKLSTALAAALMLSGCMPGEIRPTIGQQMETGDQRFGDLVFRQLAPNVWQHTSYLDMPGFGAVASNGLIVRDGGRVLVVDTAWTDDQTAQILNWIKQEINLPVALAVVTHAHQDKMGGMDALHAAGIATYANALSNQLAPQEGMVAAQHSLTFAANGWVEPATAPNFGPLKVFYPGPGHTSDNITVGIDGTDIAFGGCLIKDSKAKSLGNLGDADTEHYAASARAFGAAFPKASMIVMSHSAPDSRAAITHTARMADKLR

NCC(CC(=O)O)c1ccc(Cl)cc1 (stereo unspecified)
inactive: [1] | [2] | [3]

CCCN1CCC[C@@H]2Cc3nc(N)ncc3C[C@H]21
inactive: [1] | [2] | [3]

CCC1(C2=NCCN2)Cc2ccccc2O1 (stereo unspecified)
inactive: [1] | [2] | [3]

Cc1ccc(S(=O)(=O)N[C@@H](CCCCN)C(=O)CCl)cc1
inactive: [1] | [2] | [3]

c1ccc2c(c1)OCC(C1=NCCN1)O2 (stereo unspecified)
inactive: [1] | [2] | [3]

NN=C(N)N
inactive: [1] | [2] | [3]

O=C1NCN(c2ccccc2)C12CCN(CC1COc3ccccc3O1)CC2 (stereo unspecified)
inactive: [1] | [2] | [3]

CC(CCc1ccccc1)NC(C)C(O)c1ccc(O)cc1 (stereo unspecified)
inactive: [1] | [2] | [3]

Nc1ccncc1
inactive: [1] | [2] | [3]

CC(=O)[C@H]1CC[C@H]2[C@@H]3CC[C@H]4C[C@H](O)CC[C@]4(C)[C@H]3C(=O)C[C@]12C
inactive: [1] | [2] | [3]

Cc1ncc(CNC(=O)N(CCCl)N=O)c(N)n1
inactive: [1] | [2] | [3]

O=c1[nH]c2ccccc2n1CCCN1CCC(n2c(=O)[nH]c3cc(Cl)ccc32)CC1
inactive: [1] | [2] | [3] | [4]

C[C@@H]1O[C@@H](O[C@H]2C[C@@H](O)[C@]3(CO)[C@H]4[C@H](O)C[C@]5(C)[C@@H](C6=CC(=O)OC6)CC[C@]5(O)[C@@H]4CC[C@]3(O)C2)[C@H](O)[C@H](O)[C@H]1O
active: [4] 9.3 nM | [9] 29.6 nM
not listed: [10]
inactive: all other assays above

NCC1(CC(=O)O)CCCCC1
inactive: [1] | [2] | [3] | [4]

O=c1[nH]c2ccccc2n1C1CCN(CCCC(c2ccc(F)cc2)c2ccc(F)cc2)CC1
not listed: [4] | [9] | [10]
inactive: all other assays above

CC(C)=CCOc1c2occc2cc2ccc(=O)oc12
inactive: [10] | [1] | [2] | [3]

CC(O)(CS(=O)(=O)c1ccc(F)cc1)C(=O)Nc1ccc(C#N)c(C(F)(F)F)c1 (stereo unspecified)
active: [9] 296 nM
not listed: [4] | [10]
inactive: all other assays above

c1ccc(C2CC2)c(OCC2=NCCN2)c1
inactive: [1] | [2] | [3]

CC[C@@H](CO)NC(=O)[C@@H]1C=C2c3cccc4c3c(cn4C)C[C@H]2N(C)C1
inactive: [1] | [2] | [3]

CC(=O)[C@H]1CC[C@H]2[C@@H]3CC[C@H]4C[C@](C)(O)CC[C@]4(C)[C@H]3CC[C@]12C
inactive: [1] | [2] | [3]

CC[C@@H](CO)NC(=O)[C@@H]1C=C2c3cccc4[nH]cc(c34)C[C@H]2N(C)C1
inactive: [1] | [2] | [3]

CNCC(O)c1ccc(O)cc1 (stereo unspecified)
inactive: [1] | [2] | [3] | [4] | [9]

COc1ccccc1N1CCNCC1
inactive: [1] | [2] | [3]

NCC(O)c1ccc(O)cc1 (stereo unspecified)
inactive: [1] | [2] | [3]

Cc1cccc(C)c1NC1=NCCCS1
inactive: [1] | [2] | [3]

CN1C[C@H](CNC(=O)OCc2ccccc2)C[C@@H]2c3cccc4c3c(cn4C)C[C@H]21
inactive: [1] | [2] | [3]

COc1ccc(C(CN(C)C)C2(O)CCCCC2)cc1 (stereo unspecified)
inactive: [1] | [2] | [3] | [4] | [9]

CCCN1CCC[C@@H]2Cc3[nH]ncc3C[C@H]21
inactive: [1] | [2] | [3]

COc1ccc(Cc2nccc3cc(OC)c(OC)cc23)cc1OC
inactive: [2] | [3]

c1ccc2c(c1)Nc1ccccc1S2
inactive: [2] | [3]

CC(C)CC(N(C)C)C1(c2ccc(Cl)cc2)CCC1 (stereo unspecified)
inactive: [2] | [3]

CC(=O)Nc1cc([As](=O)(O)O)ccc1O
inactive: [2] | [3]

N[C@@H]1C[C@H]1c1ccccc1
inactive: [2] | [3]
